In publication PMC7862700, “An all-to-all approach to the identification of sequence-specific readers for epigenetic DNA modifications on cytosine”:

Assays:
Experiment in all cases: DAPPL (digital affinity profiling via proximity ligation, sequencing); 10 mM Tris-HCl pH 7.5, 50 mM NaCl, 1 mM DTT, 4% glycerol, room temperature, 30 min; GST-TFs on glutathione beads, 16-mer random dsDNA library, 0.1% formaldehyde crosslink after washing; high values mean tight binding
Conditions in all cases: protein: recombinant; tags: N-terminal GST; dsDNA, one strand shown
FLI1 = target: T1, FLI1 (Homo sapiens, UniProt Q01543 1-452)
T1 sequence: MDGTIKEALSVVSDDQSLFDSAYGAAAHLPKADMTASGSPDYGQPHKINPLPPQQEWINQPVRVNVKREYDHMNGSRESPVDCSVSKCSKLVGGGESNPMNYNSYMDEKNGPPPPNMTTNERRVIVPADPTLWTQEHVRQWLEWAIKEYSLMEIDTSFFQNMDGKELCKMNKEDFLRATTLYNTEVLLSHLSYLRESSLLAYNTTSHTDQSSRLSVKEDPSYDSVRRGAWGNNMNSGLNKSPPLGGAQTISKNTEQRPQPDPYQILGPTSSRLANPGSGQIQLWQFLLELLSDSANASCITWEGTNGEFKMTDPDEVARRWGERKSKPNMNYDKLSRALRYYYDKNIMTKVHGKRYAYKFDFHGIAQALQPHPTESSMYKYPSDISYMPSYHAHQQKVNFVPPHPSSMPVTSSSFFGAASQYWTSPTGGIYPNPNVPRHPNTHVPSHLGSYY
Summary of the method: (§1)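 Human transcription factors fused to GST were expressed in yeast, captured on glutathione beads, given DNA barcodes and pooled with a GST-only negative control. Pools were incubated with 200 nmole of a 16-mer random double-stranded DNA library in Tris/NaCl/DTT/glycerol buffer at room temperature for 30 min. They were then washed, crosslinked with 0.1% formaldehyde, proximity-ligated (BsaI/T4 ligase, 1 h, 37 °C), PCR-amplified and sequenced on an Illumina NextSeq500. Binding signal is each 6-mer's read frequency for a factor divided by its frequency for the GST control.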

ELK1 = target: T2, ELK1 (Homo sapiens, UniProt P19419 1-428)
T2 sequence: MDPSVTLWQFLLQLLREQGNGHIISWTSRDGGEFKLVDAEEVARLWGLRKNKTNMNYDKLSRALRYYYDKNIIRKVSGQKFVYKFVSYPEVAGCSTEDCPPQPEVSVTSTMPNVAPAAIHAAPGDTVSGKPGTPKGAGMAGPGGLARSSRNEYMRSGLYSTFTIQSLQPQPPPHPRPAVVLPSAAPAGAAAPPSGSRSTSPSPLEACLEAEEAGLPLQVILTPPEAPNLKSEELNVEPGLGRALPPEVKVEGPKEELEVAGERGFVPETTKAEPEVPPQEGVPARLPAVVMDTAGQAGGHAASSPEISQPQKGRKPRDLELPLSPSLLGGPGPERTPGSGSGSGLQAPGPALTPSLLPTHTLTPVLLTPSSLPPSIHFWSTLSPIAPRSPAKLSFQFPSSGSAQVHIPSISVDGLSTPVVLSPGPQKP
Summary of the method: as §1

GABPA = target: T3, GABPA (Homo sapiens, UniProt Q06546 1-454)
T3 sequence: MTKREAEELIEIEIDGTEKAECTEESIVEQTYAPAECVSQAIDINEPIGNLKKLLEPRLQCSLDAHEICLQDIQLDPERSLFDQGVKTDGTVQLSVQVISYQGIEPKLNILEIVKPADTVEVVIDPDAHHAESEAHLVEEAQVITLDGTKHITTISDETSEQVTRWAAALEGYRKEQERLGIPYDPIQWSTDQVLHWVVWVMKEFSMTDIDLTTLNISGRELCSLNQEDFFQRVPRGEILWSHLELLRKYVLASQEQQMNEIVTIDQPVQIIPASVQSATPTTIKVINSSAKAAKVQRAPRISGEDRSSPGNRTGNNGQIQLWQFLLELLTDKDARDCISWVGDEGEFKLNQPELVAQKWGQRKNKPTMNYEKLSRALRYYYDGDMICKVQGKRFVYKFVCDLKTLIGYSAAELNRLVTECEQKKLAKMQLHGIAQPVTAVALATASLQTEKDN
Summary of the method: as §1

ERG = target: T4, ERG (Homo sapiens, UniProt P11308 1-479)
T4 sequence: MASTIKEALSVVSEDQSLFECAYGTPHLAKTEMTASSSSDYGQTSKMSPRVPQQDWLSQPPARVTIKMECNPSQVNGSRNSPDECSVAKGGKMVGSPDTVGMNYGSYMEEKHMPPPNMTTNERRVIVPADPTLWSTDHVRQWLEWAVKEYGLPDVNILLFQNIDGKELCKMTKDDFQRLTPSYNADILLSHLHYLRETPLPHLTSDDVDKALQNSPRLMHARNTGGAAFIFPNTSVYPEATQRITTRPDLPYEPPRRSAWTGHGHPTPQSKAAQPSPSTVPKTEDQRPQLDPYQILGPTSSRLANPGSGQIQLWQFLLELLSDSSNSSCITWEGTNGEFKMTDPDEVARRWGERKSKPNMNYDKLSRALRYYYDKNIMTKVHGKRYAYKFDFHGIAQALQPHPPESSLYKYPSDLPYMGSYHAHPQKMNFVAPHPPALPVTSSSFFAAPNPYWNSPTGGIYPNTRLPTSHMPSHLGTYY
Summary of the method: as §1

ELF1 = ELF1 (Homo sapiens, UniProt P32519 1-619)
Summary of the method: as §1

EHF = target: T5, EHF (Homo sapiens, UniProt Q9NZC4 1-300)
T5 sequence: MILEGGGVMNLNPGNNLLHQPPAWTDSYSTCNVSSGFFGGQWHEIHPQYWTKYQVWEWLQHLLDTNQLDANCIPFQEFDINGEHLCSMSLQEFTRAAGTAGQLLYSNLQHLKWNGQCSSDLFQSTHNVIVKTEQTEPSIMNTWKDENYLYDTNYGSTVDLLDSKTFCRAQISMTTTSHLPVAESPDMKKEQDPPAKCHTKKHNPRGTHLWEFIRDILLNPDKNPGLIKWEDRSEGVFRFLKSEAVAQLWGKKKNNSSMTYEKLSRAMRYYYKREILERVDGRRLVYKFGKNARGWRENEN
Summary of the method: as §1

SPI1 = SPI1 (Homo sapiens, UniProt P17947 1-270)
Summary of the method: as §1

SPIB = SPIB (Homo sapiens, UniProt Q01892 1-262)
Summary of the method: as §1

ELK3 = target: T6, ELK3 (Homo sapiens, UniProt P41970 1-407)
T6 sequence: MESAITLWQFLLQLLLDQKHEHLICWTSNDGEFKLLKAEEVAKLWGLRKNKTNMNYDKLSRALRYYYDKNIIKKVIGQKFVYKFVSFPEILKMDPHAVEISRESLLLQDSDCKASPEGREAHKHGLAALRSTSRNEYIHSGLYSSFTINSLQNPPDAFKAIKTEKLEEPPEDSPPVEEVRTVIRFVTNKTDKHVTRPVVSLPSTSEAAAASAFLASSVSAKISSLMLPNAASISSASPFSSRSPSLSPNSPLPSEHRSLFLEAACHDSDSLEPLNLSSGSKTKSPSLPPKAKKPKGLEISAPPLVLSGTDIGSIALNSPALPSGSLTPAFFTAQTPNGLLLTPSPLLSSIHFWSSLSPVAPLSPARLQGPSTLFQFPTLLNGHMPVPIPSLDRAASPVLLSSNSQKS
Summary of the method: as §1

FEV = target: T7, FEV (Homo sapiens, UniProt Q99581 1-238)
T7 sequence: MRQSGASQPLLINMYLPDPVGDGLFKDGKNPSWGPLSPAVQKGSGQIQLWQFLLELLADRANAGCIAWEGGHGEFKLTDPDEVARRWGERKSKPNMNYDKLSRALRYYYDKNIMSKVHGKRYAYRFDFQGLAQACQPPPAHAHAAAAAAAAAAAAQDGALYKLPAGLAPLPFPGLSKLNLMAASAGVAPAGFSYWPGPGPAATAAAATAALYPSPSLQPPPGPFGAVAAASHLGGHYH
Summary of the method: as §1

ETV5 = ETV5 (Homo sapiens, UniProt P41161 1-510)
Summary of the method: as §1

SPIC = target: T8, SPIC (Homo sapiens, UniProt Q8N5J4 1-248)
T8 sequence: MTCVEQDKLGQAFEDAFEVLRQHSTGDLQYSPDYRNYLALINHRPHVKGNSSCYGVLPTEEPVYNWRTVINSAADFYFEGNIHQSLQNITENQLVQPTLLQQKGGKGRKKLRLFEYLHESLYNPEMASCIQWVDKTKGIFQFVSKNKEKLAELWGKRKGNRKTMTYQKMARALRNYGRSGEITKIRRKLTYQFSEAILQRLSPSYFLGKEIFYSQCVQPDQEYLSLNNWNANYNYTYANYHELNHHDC
Summary of the method: as §1

ELF4 = ELF4 (Homo sapiens, UniProt Q99607 1-663)
Summary of the method: as §1

ELK4 = target: T9, ELK4 (Homo sapiens, UniProt P28324-2 1-405)
T9 sequence: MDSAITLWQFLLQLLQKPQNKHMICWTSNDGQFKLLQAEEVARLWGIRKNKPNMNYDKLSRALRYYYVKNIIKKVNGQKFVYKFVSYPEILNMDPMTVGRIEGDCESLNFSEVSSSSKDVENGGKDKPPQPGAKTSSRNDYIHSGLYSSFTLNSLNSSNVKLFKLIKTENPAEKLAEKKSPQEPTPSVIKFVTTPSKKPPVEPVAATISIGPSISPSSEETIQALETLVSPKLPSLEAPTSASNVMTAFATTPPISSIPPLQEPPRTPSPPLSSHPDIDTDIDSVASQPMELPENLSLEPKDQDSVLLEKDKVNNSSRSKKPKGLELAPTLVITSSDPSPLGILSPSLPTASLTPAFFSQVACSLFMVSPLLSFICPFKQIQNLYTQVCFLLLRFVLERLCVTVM
Summary of the method: as §1

ETV2 = target: T10, ETV2 (Homo sapiens, UniProt O00321 1-342)
T10 sequence: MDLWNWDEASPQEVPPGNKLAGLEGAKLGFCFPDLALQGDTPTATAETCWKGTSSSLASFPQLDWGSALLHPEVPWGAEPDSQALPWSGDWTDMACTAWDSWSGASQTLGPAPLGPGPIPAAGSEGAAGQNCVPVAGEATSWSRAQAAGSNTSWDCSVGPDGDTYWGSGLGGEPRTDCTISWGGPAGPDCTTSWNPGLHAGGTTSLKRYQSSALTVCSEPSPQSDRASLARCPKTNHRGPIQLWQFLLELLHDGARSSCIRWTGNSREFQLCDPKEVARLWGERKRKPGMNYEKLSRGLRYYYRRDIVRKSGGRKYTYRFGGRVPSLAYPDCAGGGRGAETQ
Summary of the method: as §1

ELF3 = target: T11, ELF3 (Homo sapiens, UniProt P78545 1-371)
T11 sequence: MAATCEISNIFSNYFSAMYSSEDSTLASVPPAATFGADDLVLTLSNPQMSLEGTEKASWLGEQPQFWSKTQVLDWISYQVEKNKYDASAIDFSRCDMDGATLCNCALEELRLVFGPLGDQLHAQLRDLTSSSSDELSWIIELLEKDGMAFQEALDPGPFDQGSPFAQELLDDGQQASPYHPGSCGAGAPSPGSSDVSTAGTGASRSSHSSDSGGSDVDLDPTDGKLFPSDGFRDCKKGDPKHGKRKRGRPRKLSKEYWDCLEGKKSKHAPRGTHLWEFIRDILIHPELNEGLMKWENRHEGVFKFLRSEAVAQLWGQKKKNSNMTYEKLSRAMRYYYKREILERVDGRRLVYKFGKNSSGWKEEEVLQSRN
Summary of the method: as §1

ETV1 = ETV1 (Homo sapiens, UniProt P50549 1-477)
Summary of the method: as §1

Chain of SPIB (Q01892 whole entry): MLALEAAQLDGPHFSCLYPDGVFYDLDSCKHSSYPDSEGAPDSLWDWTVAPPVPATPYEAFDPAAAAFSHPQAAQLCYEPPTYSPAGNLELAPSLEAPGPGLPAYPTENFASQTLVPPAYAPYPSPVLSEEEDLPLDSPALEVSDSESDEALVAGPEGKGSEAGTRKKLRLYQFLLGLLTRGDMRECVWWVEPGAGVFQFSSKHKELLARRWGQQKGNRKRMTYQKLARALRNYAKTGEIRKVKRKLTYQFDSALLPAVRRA
Chain of ETV5 (P41161 whole entry): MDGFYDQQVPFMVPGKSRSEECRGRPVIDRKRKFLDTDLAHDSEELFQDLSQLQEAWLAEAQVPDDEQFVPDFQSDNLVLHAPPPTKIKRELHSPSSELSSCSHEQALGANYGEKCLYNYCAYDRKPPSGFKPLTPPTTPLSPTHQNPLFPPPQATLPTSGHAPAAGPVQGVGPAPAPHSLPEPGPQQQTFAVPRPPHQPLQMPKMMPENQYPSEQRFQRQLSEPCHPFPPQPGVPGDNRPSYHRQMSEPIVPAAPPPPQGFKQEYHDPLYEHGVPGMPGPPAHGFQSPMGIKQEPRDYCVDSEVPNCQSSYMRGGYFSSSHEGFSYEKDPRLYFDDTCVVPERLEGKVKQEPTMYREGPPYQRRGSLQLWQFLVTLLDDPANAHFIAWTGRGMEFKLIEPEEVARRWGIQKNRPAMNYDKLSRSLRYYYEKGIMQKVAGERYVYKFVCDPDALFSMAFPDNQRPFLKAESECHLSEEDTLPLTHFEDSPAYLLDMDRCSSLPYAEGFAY
Chain of ETV1 (P50549 whole entry): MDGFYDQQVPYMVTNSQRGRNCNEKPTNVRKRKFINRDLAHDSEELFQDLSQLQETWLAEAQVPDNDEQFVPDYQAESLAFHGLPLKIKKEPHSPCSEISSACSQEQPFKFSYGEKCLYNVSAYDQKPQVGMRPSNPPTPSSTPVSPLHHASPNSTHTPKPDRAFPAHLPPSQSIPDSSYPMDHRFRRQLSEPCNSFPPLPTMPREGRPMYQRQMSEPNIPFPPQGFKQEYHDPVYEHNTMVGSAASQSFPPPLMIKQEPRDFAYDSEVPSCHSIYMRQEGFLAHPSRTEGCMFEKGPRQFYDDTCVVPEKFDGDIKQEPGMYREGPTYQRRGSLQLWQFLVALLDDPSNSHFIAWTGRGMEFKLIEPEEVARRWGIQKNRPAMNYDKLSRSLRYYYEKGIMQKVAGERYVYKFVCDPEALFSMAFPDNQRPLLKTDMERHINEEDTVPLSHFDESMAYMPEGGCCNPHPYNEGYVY
Chain of ELF4 (Q99607 whole entry): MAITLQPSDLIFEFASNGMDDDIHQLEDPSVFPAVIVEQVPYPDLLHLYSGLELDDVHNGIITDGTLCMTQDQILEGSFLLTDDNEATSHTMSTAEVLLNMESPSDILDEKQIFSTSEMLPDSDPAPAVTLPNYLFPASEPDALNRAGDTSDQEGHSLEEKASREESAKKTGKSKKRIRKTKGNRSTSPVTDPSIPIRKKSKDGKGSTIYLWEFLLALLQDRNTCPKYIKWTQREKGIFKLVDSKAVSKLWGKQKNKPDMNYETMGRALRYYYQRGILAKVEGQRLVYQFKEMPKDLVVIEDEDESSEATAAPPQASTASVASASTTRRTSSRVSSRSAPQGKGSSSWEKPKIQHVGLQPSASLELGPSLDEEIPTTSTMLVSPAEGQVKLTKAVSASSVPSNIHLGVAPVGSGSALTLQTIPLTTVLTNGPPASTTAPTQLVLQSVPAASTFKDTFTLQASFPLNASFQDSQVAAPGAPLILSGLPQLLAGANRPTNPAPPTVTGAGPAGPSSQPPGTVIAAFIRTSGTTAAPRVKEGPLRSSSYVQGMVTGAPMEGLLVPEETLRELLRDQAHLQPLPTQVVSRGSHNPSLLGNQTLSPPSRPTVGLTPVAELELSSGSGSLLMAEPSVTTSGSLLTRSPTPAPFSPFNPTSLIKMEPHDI
Chain of ELF1 (P32519 whole entry): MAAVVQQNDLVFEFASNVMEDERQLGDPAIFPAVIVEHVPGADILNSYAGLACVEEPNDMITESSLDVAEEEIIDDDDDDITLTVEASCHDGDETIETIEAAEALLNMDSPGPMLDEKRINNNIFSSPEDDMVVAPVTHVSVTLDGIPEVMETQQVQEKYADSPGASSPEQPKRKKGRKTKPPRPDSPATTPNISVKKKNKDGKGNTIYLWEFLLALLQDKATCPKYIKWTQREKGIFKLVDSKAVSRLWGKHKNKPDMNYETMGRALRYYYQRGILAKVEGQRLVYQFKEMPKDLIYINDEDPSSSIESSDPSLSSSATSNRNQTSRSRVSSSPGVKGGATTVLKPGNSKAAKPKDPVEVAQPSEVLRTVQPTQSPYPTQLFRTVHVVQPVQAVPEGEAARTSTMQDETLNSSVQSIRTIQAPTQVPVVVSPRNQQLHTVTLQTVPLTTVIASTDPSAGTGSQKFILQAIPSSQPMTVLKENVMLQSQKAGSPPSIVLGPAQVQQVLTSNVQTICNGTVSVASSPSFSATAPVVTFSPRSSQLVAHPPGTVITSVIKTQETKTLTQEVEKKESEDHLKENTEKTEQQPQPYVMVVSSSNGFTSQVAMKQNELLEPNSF

Sequence | binding signal (FLI1) | binding signal (ELK1) | binding signal (GABPA) | binding signal (ERG) | binding signal (ELF1) | binding signal (EHF) | binding signal (SPI1) | binding signal (SPIB) | binding signal (ELK3) | binding signal (FEV) | binding signal (ETV5) | binding signal (SPIC) | binding signal (ELF4) | binding signal (ELK4) | binding signal (ETV2) | binding signal (ELF3) | binding signal (ETV1)
GCTACG | 1.29 fold enrichment (6-mer frequency, TF over GST control) | 1.22 fold enrichment (6-mer frequency, TF over GST control) | 1.11 fold enrichment (6-mer frequency, TF over GST control) | 1.11 fold enrichment (6-mer frequency, TF over GST control) | 1.17 fold enrichment (6-mer frequency, TF over GST control) | 1.19 fold enrichment (6-mer frequency, TF over GST control) | 1.04 fold enrichment (6-mer frequency, TF over GST control) | 1.16 fold enrichment (6-mer frequency, TF over GST control) | 1.26 fold enrichment (6-mer frequency, TF over GST control) | 1.16 fold enrichment (6-mer frequency, TF over GST control) | 1.14 fold enrichment (6-mer frequency, TF over GST control) | 1.12 fold enrichment (6-mer frequency, TF over GST control) | 1.14 fold enrichment (6-mer frequency, TF over GST control) | 1.41 fold enrichment (6-mer frequency, TF over GST control) | 1.1 fold enrichment (6-mer frequency, TF over GST control) | 1.19 fold enrichment (6-mer frequency, TF over GST control) | 1.25 fold enrichment (6-mer frequency, TF over GST control)
CGTATC | 1.2 fold enrichment (6-mer frequency, TF over GST control) | 1.3 fold enrichment (6-mer frequency, TF over GST control) | 1.29 fold enrichment (6-mer frequency, TF over GST control) | 1.28 fold enrichment (6-mer frequency, TF over GST control) | 1.23 fold enrichment (6-mer frequency, TF over GST control) | 1.25 fold enrichment (6-mer frequency, TF over GST control) | 1.11 fold enrichment (6-mer frequency, TF over GST control) | 1.2 fold enrichment (6-mer frequency, TF over GST control) | 1.21 fold enrichment (6-mer frequency, TF over GST control) | 1.28 fold enrichment (6-mer frequency, TF over GST control) | 1.13 fold enrichment (6-mer frequency, TF over GST control) | 1.19 fold enrichment (6-mer frequency, TF over GST control) | 1.2 fold enrichment (6-mer frequency, TF over GST control) | 1.16 fold enrichment (6-mer frequency, TF over GST control) | 1.15 fold enrichment (6-mer frequency, TF over GST control) | 1.13 fold enrichment (6-mer frequency, TF over GST control) | 1.18 fold enrichment (6-mer frequency, TF over GST control)
